Holding throughout (assay): NCI-60 one-dose screen, 48 h (100 = growth as untreated, 0 = no growth, -100 = all killed)
In assay [1] the test system is HCT-15 colon. As to conditions: 10 µM unless noted.
Assay [2] has as its system HT29 colon. As to conditions: 10 µM unless noted.
Assay [3] concerns SNB-75 CNS. Conditions: 10 µM unless noted.
In assay [4] the test system is SNB-19 CNS. Conditions: 10 µM unless noted.
In assay [5] the test system is U251 CNS. Conditions: 10 µM unless noted.
For assay [6], the system named is PC-3 prostate. Conditions: 10 µM unless noted.
For assay [7], the system named is SK-MEL-5 melanoma. Conditions: 10 µM unless noted.
Assay [8] has as its system UACC-62 melanoma. Conditions: 10 µM unless noted.
Assay [9] relates to LOX IMVI melanoma. As to conditions: 10 µM unless noted.
In assay [10] the test system is SK-MEL-28 melanoma. As to conditions: 10 µM unless noted.
Assay [11] concerns EKVX NSCLC. Conditions: 10 µM unless noted.
In assay [12] the test system is SN12C renal. Conditions: 10 µM unless noted.
In assay [13] the test system is UO-31 renal. As to conditions: 10 µM unless noted.
For assay [14], the system named is TK-10 renal. As to conditions: 10 µM unless noted.
Assay [15] relates to ACHN renal. Conditions: 10 µM unless noted.
Assay [16] relates to CAKI-1 renal. Conditions: 10 µM.
Assay [17] concerns A498 renal. As to conditions: 10 µM unless noted.
Assay [18] deals with CCRF-CEM leukemia. As to conditions: 10 µM unless noted.
The test system of assay [19] is SK-MEL-2 melanoma. As to conditions: 10 µM unless noted.
For assay [20], the system named is MOLT-4 leukemia. Conditions: 10 µM unless noted.

Among the data in PubChem BioAssay (NCI) are growth values, retold here.

SMILES strings stand for the structures. The panel holds about 83,000 compounds, 20% with a hit somewhere; the sample as a whole holds those more often.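 Each cell line was grown in a 96-well plate and treated with one concentration of compound for 48 hours. Values below 10 were considered active.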 Values without a mark were called inactive. Active and inactive are the calls of the source.

Regarding `C=CCn1c(SCC(=O)Nc2cccc(C(=O)/C=C/c3cccc([N+](=O)[O-])c3)c2)nc2ccccc2c1=O`, the growth in [1] was 79.3%; in assay [2] it was 94.9%; in [3], 85.5%; in assay [4], 90.2%; in [5] it was 87.9%; in [6], 87.4%. Also, the growth in [7] is 98.6%; in [8], 77.2%; in assay [9] it was 72.8%; in assay [10], 95.4%; in [11], 96%; in assay [12], 98.3%. The growth was 79% in assay [13]; 98.4% in assay [14]; 96.5% in [15]; 81.2% in assay [16]; 81.1% in assay [17]; 94.5% in assay [18].
Turning to `COc1cc(C(=O)c2cc(C(C)=O)c3c4ccccc4ccn23)cc(OC)c1OC`, the growth in [1] is 28.5%; in assay [2] it was 39.6%; in assay [3], 45.3%; in assay [4], 64.3%; in assay [5] it was 73.6%; in assay [6] it was 48.1%. Moreover, the growth in assay [7] was 22.9%; in assay [8] it was 38%; in [9], 58.4%; in [10] it was 80.9%; in [19], 51.5%; in [12], 74.4%. In addition, the growth in [13] is 43.3%; in assay [14], 70.3%; in assay [15] it was 71.8%; in [16] it was 30.2%; in assay [17] it was 34%; in assay [18], 48.9%. Also, the growth in assay [20] is 34.6%.
Turning to `CS(=O)(=O)c1nccc(-c2c(-c3ccc(F)c(OCc4ccc(F)cc4)c3)nc3sccn23)n1`, the growth in [1] was 70%; in assay [2], 85.5%; in assay [3], 106%; in assay [4] it was 75.4%; in assay [5], 100%; in assay [6] it was -17.3% (active). For the same compound, the growth in assay [7] was 96.7%; in assay [8], 81.1%; in assay [9] it was 19.9%; in assay [10], 61.6%; in [11], 28.4%; in [12] it was 86.2%. For the same compound, the growth in [13] was 80.1%; in assay [14], 105%; in [15] it was 91.3%; in assay [16] it was 81.5%; in assay [17], 76.6%; in [18] it was 79.4%.
In the case of `CCN1C(=O)N(CC)C2SC(N/N=C/c3ccccc3F)=NC21` (configuration not stated), the growth in assay [1] is 16.2%; in [2] it was 0.675% (active); in [3], 21.5%; in assay [4], 24.6%; in assay [5], 16.4%; in [6], 29.8%. In addition, the growth in assay [7] is 11.1%; in [8], 37.6%; in assay [9] it was 15.6%; in assay [10] it was 54.8%; in assay [19], 12%; in assay [12], 34.6%. Moreover, the growth was 50.2% in assay [13]; 87.7% in [14]; 34.4% in assay [15]; 31.3% in [16]; -22.1% (active) in assay [17]; 20% in [18]. Further, the growth in assay [20] is 15.5%.
Take `c1cncc(-c2cn3nc(-c4c[nH]c5ccccc45)sc3n2)c1`: the growth in assay [1] is 27.7%; in [2], 21.6%; in assay [3] it was 51.8%; in assay [4] it was 61.1%; in assay [5], 69.9%; in assay [6], 48.7%. Also, the growth in [7] was 23.4%; in assay [8], 55.3%; in assay [9], 46.7%; in assay [10] it was 55.5%; in [11], 72.5%; in [12] it was 61.5%. Also, the growth in assay [13] is 44.6%; in assay [14] it was 94.4%; in assay [15], 72.3%; in assay [16], 51.7%; in [17], 47.9%; in assay [18], 54.1%.
Regarding `COc1cnc2c(c1)C(=O)c1c-2n(CCCn2ccnc2)c(=O)c2cc(OC)c(OC)cc12`, the growth in assay [1] is -53.2% (active); in assay [2], -56.1% (active); in assay [3], 12.4%; in assay [4], 14.9%; in assay [5], -84.8% (active); in assay [6] it was -54.9% (active). The growth in assay [7] was -28.4% (active); in [8], -11% (active); in assay [9] it was -51.5% (active); in assay [10], 45.5%; in assay [11], -9.94% (active); in [12], 3.73% (active). The growth in [13] was -91.4% (active); in [14], -91.4% (active); in [15], -36.1% (active); in assay [16], 9.33% (active); in [17], 17.8%; in assay [18] it was -2.01% (active).
As for `C=CCn1c(SCC(=O)Nc2cccc(C(=O)/C=C/c3ccc(OC)c(OC)c3)c2)nc2ccccc2c1=O`, the growth is 72.4% in [1]; 95% in assay [2]; 83.7% in assay [3]; 77.2% in assay [4]; 76.6% in [5]; 79.7% in assay [6]. The growth in assay [7] was 97.6%; in [8] it was 74.9%; in [9], 79.5%; in assay [10], 102%; in assay [11], 100%; in [12], 96.8%. In addition, the growth in assay [13] is 74.6%; in assay [14], 116%; in assay [15], 92.2%; in [16] it was 75.7%; in [17], 89.3%; in assay [18], 78.5%.
As to `CS(=O)c1nccc(-c2c(-c3ccc(F)c(OCCc4ccc(F)cc4)c3)nc3sccn23)n1` (configuration not stated), the growth in [1] was 11.7%; in assay [2], 7.84% (active); in assay [3] it was 88.7%; in [4] it was 70.8%; in [5], 92.6%; in [6] it was 60.5%. Further, the growth in assay [7] was 99.1%; in assay [8], 86%; in [9] it was 19.9%; in [10] it was 64.8%; in assay [11] it was 36.1%; in assay [12], 93.4%. For the same compound, the growth is -45.1% (active) in assay [13]; 107% in [14]; 37.7% in assay [15]; 47.3% in assay [16]; 82.2% in [17]; 14.5% in assay [18]. The growth in [20] was 9.78% (active).
